PubChem BioAssay (NCATS)
Results filed as inconclusive are left out. Entries that show only a call come without a potency. The source made the active and inactive calls. Calls follow the shape of the dose curve; as a rule, active = well fitted cell-killing curve with a large enough effect; inconclusive = small, poorly fitted or top-dose-only effect; inactive = flat fitted curve, though single readings scatter.

assay: Cell Viability - LYMP2-020 (AID 986); conditions: series mostly up to 92.2 µM;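 also: cells exposed to compound for 24 h at 37 °C; nearly all actives have a fitted effect of over 55% in size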
Source text: NIH Chemical Genomics Center [NCGC]
NIH Molecular Libraries Screening Centers Network [MLSCN]
National Institutes of Environmental Health Sciences [NIEHS]
National Toxicology Program [NTP]
We have developed a 1536-well cell-based assay for quantitative high throughput screening (qHTS) against a number of cell lines to determine in vitro cytotoxicity of small molecules. This particular assay uses a human lymphoblastoid cell line (LYMP2-020) purchased from Coriell Institute for Medical Research.
NCGC Assay Protocol Summary:
The CellTiter-Glo luminescent cell viability assay (Promega) is a homogeneous method to measure the number of viable cells in culture. The end point readout of this assay is based on quantitation of intracellular ATP, an indicator of metabolic activity, using the luciferase reaction. Luciferase catalyzes the oxidation of beetle Luciferin to oxyluciferin and light in the presence of ATP. The luminescent signal is proportional to amount of ATP present.
Using the CellTiter-Glo luminescent cell viability assay, the amount of cellular ATP was measured in the lymphoblastoid cell line with complete culture medium following compound treatment for 24 hours. The assay was performed in opaque white Kalypsys 1536-well plates. In the screen, tetraoctylammonium bromide was used as positive control. Library compounds were measured for their ability to cause acute toxicity in the cell line, as reflected by a decrease in intracellular ATP levels, in a concentration-dependent manner. […] AC50 values were determined from concentration-response data modeled with the standard Hill equation.
qHTS protocol for CellTiter Glo lymphoblastoid cellular assay
[Step] [Parameter] [Value] [Description]
1. Reagent; 5 uL; 2500 lymphoblastoid cells/well
2. Time; 5 hr; 37 C incubation
4. Controls; 23 nL; Tetraoctylammonium bromide 6.4pM to 92 uM
5. Time; 24 hr; 37 C incubation
6. Reagent; 5 uL; CellTiter Glo reagent
7. Time; 30 min; Room Temperature
8. Detection; Luminescence; Viewlux plate reader
Keywords: cell viability, cytotoxicity, lymphoblastoid cell line, luminescence, NTPHTS, NTPHTS_NCGC, NIEHS, DSSTox, MLSMR, MLSCN, NIH Roadmap, qHTS, NCGC

Row | Structure (SMILES) | Potency
1 | C1CC2OC2CC1C1CO1 (stereo not given) | inactive
2 | CCCCC#N | inactive
3 | C=CC=O | inactive
4 | N#CCc1ccccc1 | inactive
5 | C/C=C/CC#N | inactive
6 | Cl/C=C/CCl | inactive
7 | O=[N+]([O-])c1ccc(O)c([N+](=O)[O-])c1 | inactive
8 | O=[N+]([O-])c1ccccc1O | inactive
9 | [O-][Cl+2]([O-])O | inactive
10 | C=C(C)CCl | inactive
11 | CC(C)OC(=O)Cc1ccccc1 | inactive
12 | CCBr | inactive
13 | [O-][Cl+]O | inactive
14 | CCOS(C)(=O)=O | inactive
15 | COC(C)(C)C | inactive
16 | Nc1cc(Cl)ccc1Cl | inactive
17 | OCCCCO | inactive
18 | Cl/C=C/Cl | inactive
19 | O=[N+]([O-])c1c(Cl)c(Cl)c(Cl)c(Cl)c1Cl | inactive
20 | Cc1coc2c1CCC(C)C2 (stereo not given) | inactive

Row | Structure (SMILES) | Potency
21 | O=C(O)C(Cl)Br (stereo not given) | inactive
22 | O=C(O)C(Br)Br | inactive
23 | C=COC(C)=O | inactive
24 | N#CCCCCC#N | inactive
25 | O=S(=O)(Cl)c1ccccc1 | inactive
26 | S=c1[nH]c2ccccc2[nH]1 | inactive
27 | c1ccoc1 | inactive
28 | CCCCOCC1CO1 (stereo not given) | inactive
29 | CC(C)CC(C)N (stereo not given) | inactive
30 | ClCc1ccccc1 | inactive
31 | COc1ccccc1N | inactive
32 | CCCC[N+](=O)[O-] | inactive
33 | CC(C)(C)c1ccccc1O | inactive
34 | Cc1cc(-c2ccc(N)c(C)c2)ccc1N | inactive
35 | Clc1cccc(Cl)c1 | inactive
36 | BrC(Br)Br | inactive
37 | CN=C=O | inactive
38 | CN(C)C(=O)Nc1cccc(C(F)(F)F)c1 | inactive
39 | O=[N+]([O-])c1cccc(O)c1 | inactive
40 | CC12CC1(C)C(=O)N(c1cc(Cl)cc(Cl)c1)C2=O (stereo not given) | inactive
